Rows were chosen to be rich in hits. Some 0.5% of all compounds tested hit in one or more screens of this group.
E coli growth-1 – bacterial growth inhibition, counter-screen for AddAB inhibitors; inhibition, % at 11.9 µM; E. coli V3065 growth, OD600 absorbance, 18 h; 0.27% of 330,000 active; AID 449728;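 active means inhibition above the campaign's mean inhibition across all tested compounds plus 3 SD, cut at about 9.9% in these data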;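 further: uninfected addAB+ strain grown without phage in ampicillin broth; 0% = DMSO wells and 100% = ciprofloxacin 0.95 µg/ml wells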
E coli growth-2 – inhibitors of Escherichia coli growth. OD600, 23 h; stronger effect = lower value. OD600 absorbance (concentration not given with the values). 0.21% of 330,000 active;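 active means OD600 absorbance below the run mean of sample wells minus 3.6 SD, in any replicate, cut at about 0.56 in these data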
AddAB inh – less growth of phage-infected E. coli with AddAB; E. coli expressing H. pylori AddAB, absorbance growth; inhibition, % at 11.9 µM; 0.29% of 330,000 active; in the data active means inhibition above about 12%;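 further: 0% = vehicle wells of infected cells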
Tat export inh – inhibitors of E. coli Tat protein transport; E. coli MC4100 TorA-mCherry Tat export, fluorescence; inhibition, % at 10 µM; 0.036% of 340,000 active;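 active means mean replicate inhibition at least 50% and at least half of replicates individually reaching 50%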;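 further: exported cargo escapes ClpAP degradation while cytoplasmic cargo is degraded and loses fluorescence; 0% = median of neutral control wells and 100% = median of NaSCN control wells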
phage Ecoli inh – E. coli growth loss with phage present. growth absorbance. inhibition, % at 11.9 µM. 0.26% of 360,000 active; in the data active means inhibition above about 11%
AddAB confirm – confirmation screen: growth loss of phage-infected E. coli expressing H. pylori AddAB | inhibition, % at 11.9 µM | shares compounds with AddAB inh | 64% of 880 active | E. coli V3065 expressing H. pylori AddAB, T4 phage, OD; T4 phage with gene 2 nonsense mutations;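 active means mean inhibition above a set limit taken from the earlier primary screen, cut at about 13% in these data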;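 further: higher means less bacterial growth since AddAB block lets phage replicate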
RecBCD counter – AddAB counter-screen: growth loss of RecBCD+ E. coli infected with mutant T4 phage | shares compounds with AddAB inh | E. coli V66 + mutant T4 phage, OD growth | inhibition, % at 11.9 µM | 73% of 880 active | AID 488955;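 active means mean inhibition above the mean of solvent-only control wells plus 3 SD, cut at about 4% in these data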;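 further: optical density read after an 18 h incubation at 37 °C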
Bact viability – counter-screen: bacterial growth inhibition; bacterial viability, absorbance (AddAB counterscreen); inhibition, % at 11.9 µM; shares compounds with AddAB inh; AID 488956; 35% of 880 active; in the data active means inhibition above about 25%
* hit, by the source's call.

How did O=C(NC(CO)Cc1ccc([N+](=O)[O-])cc1)C(Cl)Cl (stereo not given) do in these assays?
E coli growth-1: 83*; E coli growth-2: 0.061*; AddAB inh: 81*; Tat export inh: 12; AddAB confirm: 88*; RecBCD counter: 88*; Bact viability: 88*

Results for CC1CC(=NN2C(=O)CSC2=S)CC(C)(C)C1 (stereo not given) ?
E coli growth-2: 0.71

What do the screens show for `CCc1ccc(NC(=S)NCc2cccnc2)cc1`?
E coli growth-1: 11*; E coli growth-2: 0.61; AddAB inh: 14*; Tat export inh: -9; phage Ecoli inh: 7; AddAB confirm: 6; RecBCD counter: 6.7*; Bact viability: 4

What do the screens show for `Nn1c(SCc2cccc(F)c2)nnc1-c1ccncc1`?
E coli growth-1: 1; E coli growth-2: 0.63; AddAB inh: 1; Tat export inh: -5; phage Ecoli inh: 1

What do the screens show for `CCCCC1CNC(=S)N1CC1CCCCC1` (stereo not given)?
E coli growth-2: 0.68

What do the screens show for `CCOC1OC(C(=O)NCc2ccccc2)=CC(c2ccccc2)C1CCCO` (stereo not given)?
E coli growth-2: 0.66

Results for COc1c(OC)c(O)c2c(=O)c(O)c(-c3ccccc3)oc2c1OC ?
E coli growth-1: 1; E coli growth-2: 0.65; AddAB inh: 7; Tat export inh: 2; phage Ecoli inh: 5

Results for Cc1ccc(-c2nc3ccccc3c(=O)n2O)cc1 ?
E coli growth-1: -2; E coli growth-2: 0.64; AddAB inh: -1; Tat export inh: 2; phage Ecoli inh: -1

What do the screens show for `COC(=O)c1sc2ccccc2c1N`?
E coli growth-1: 21*; E coli growth-2: 0.7; AddAB inh: 35*; Tat export inh: 1; phage Ecoli inh: 2; AddAB confirm: 2; RecBCD counter: -1; Bact viability: -1

Results for CCC(=O)NC(c1ccc(C)cc1)c1cc(Cl)c2cccnc2c1O (stereo not given) ?
E coli growth-1: 25*; AddAB inh: 21*; Tat export inh: -11; AddAB confirm: 16*; RecBCD counter: 17*; Bact viability: 14

How did NC(=O)CC1NC(=O)c2cc([N+](=O)[O-])cc(I)c2OCCC(C(N)=O)NC(=O)C2CCCN2C1=O (stereo not given) do in these assays?
E coli growth-2: 0.67

What do the screens show for `O=[N+]([O-])c1ccc(NC(=S)NCCc2ccccc2)cc1`?
E coli growth-1: 6; E coli growth-2: 0.59; AddAB inh: 8; Tat export inh: -3; phage Ecoli inh: 8

Results for CON=CNC(=O)NOCc1ccc(Cl)cc1Cl ?
E coli growth-2: 0.68

What do the screens show for `CCn1cc(C(=O)O)c(=O)c2cc(F)c(N/N=C/c3ccccc3)cc21`?
E coli growth-1: -1; AddAB inh: 2; Tat export inh: 0; phage Ecoli inh: 1

What do the screens show for `CCN(Cc1ccccc1)C(=O)Cn1cc2c(n1)CCCC2`?
E coli growth-1: 3; E coli growth-2: 0.72; AddAB inh: 12*; Tat export inh: -5; phage Ecoli inh: 2; AddAB confirm: 1; RecBCD counter: 0; Bact viability: -4

How did c1ccc(-n2ncc3c(N4CCC5(CC4)OCCO5)ncnc32)cc1 do in these assays?
E coli growth-1: 2; E coli growth-2: 0.78; AddAB inh: 1; Tat export inh: -10; phage Ecoli inh: 1

How did O=C(NC(c1ccc(Cl)cc1)c1c(O)ccc2ccccc12)c1ccccc1 (stereo not given) do in these assays?
E coli growth-1: 2; E coli growth-2: 0.67; AddAB inh: 14*; Tat export inh: 3; phage Ecoli inh: 7; AddAB confirm: 1; RecBCD counter: 2; Bact viability: -2

What do the screens show for `Cc1cc(=O)n(-c2ccc(O)cc2)[nH]1`?
E coli growth-1: 93*; E coli growth-2: 0.54; AddAB inh: 98*; Tat export inh: -3; phage Ecoli inh: 11; AddAB confirm: 78*; RecBCD counter: 7.7*; Bact viability: 46*

What do the screens show for `Cc1ccc(N2CN=c3sc(=Cc4cccnc4)c(=O)n3C2)cc1`?
E coli growth-2: 0.74

What do the screens show for `CCN(CC)CCCNC(=O)c1cn(CC)c2cc(N3CCN(C(=O)c4ccco4)CC3)c(F)cc2c1=O`?
E coli growth-1: 98*; E coli growth-2: 0.065*; AddAB inh: 97*; Tat export inh: 20; phage Ecoli inh: 1; AddAB confirm: 100*; RecBCD counter: 88*; Bact viability: 101*

Results for CSC(=S)N/N=C/c1ccc(N(C)C)cc1 ?
E coli growth-1: 7; AddAB inh: 16*; Tat export inh: 5; phage Ecoli inh: 3; AddAB confirm: 53*; RecBCD counter: 7.4*; Bact viability: 30*

What do the screens show for `COc1ccc(-c2oc3ccccc3c(=O)c2OCC(=O)O)cc1`?
E coli growth-1: -2; E coli growth-2: 0.68; AddAB inh: 1; Tat export inh: -3; phage Ecoli inh: 3

Results for CC(=NNC(=O)c1cc(-c2ccc(Cl)s2)[nH]n1)c1ccncc1 ?
E coli growth-2: 0.64

What do the screens show for `COc1ccc(-c2nnc(NC(=O)c3ccc(F)cc3)o2)cc1`?
E coli growth-1: 5; E coli growth-2: 0.55; AddAB inh: 15*; Tat export inh: 7; phage Ecoli inh: 4; AddAB confirm: 17*; RecBCD counter: 12*; Bact viability: 5

How did CSc1nnc(C(C)(C)C)c(=O)n1N=Cc1ccccc1 do in these assays?
E coli growth-2: 0.71

How did O=C(NC(=S)NNC(=O)c1ccccc1O)c1ccc(F)cc1 do in these assays?
E coli growth-1: 16*; E coli growth-2: 0.72; AddAB inh: 13*; Tat export inh: 5; phage Ecoli inh: 10; AddAB confirm: 15*; RecBCD counter: 18*; Bact viability: 16

What do the screens show for `O=C(N/N=C\c1cccc(Cl)c1)c1ccc(Cn2cc(Br)c([N+](=O)[O-])n2)o1`?
E coli growth-1: 26*; AddAB inh: 29*; Tat export inh: 2; phage Ecoli inh: 8; AddAB confirm: 29*; RecBCD counter: 4.2*; Bact viability: 22

How did O=Cc1ccc(OCc2cccc(C(F)(F)F)c2)cc1O do in these assays?
E coli growth-1: 12*; E coli growth-2: 0.61; AddAB inh: 13*; Tat export inh: -4; phage Ecoli inh: 10; AddAB confirm: 8; RecBCD counter: 9.5*; Bact viability: 6

Source: PubChem BioAssay (several laboratories)
